From PubChem
Only some compounds are listed: those with a hit (about 11% of all), similar ones and a draw of the others.
USP28 inh = human USP28 deubiquitinase inhibition | purified USP28, Ub-rhodamine cleavage fluorescence, 30 min | inhibition, % at 25 µM | 47,000 tested, 3% active | AID 1645857
OTUD3 inh = blocks human OTUD3 ubiquitin-rhodamine cleavage; Q5T2D3; purified OTUD3, Ub-rhodamine fluorescence, 2 h; inhibition, % at 25 µM; 47,000 tested, 0.7% active
Target sequence (Q5T2D3 whole entry, looked up): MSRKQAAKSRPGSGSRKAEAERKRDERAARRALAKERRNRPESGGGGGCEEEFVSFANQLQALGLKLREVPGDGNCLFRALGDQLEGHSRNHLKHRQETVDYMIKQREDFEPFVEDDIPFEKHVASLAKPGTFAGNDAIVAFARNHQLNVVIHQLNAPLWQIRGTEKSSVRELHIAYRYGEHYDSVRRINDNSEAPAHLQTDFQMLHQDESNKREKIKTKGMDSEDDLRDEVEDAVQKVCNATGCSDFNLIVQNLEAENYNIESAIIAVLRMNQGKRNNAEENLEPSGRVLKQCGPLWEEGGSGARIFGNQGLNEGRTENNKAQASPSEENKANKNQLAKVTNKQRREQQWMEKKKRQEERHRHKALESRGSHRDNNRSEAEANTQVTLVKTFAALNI
USP17 inh = blocks human USP17 ubiquitin-rhodamine cleavage; A8MUK1; purified USP17, Ub-rhodamine cleavage fluorescence, 3 h; inhibition, % at 50 µM; 47,000 tested, 6.5% active; AID 1645855
USP30 block = human USP30 deubiquitinase inhibition; Q70CQ3; purified USP30, Ub-rhodamine cleavage fluorescence; inhibition, % at 25 µM; 47,000 tested, 5.3% active
Numbers without * were called inactive; nt = not tested or not shown. Cut-off read from the data, not from the text of the source: active = inhibition above about 30%; inactive = the rest.

SMILES	USP28 inh	OTUD3 inh	USP17 inh	USP30 block
CCn1c2ccccc2c2cc(NC(=O)Cc3cccc4ccccc34)ccc21	-40	-30	-35	-86
O=C(C1CN(C(=O)c2cnc3ccccc3n2)c2ccccc2O1)N1CCOCC1 (stereo not drawn)	7	1	26	1
COc1ccc2cc3c(nc2c1)OC(=O)N(Cc1ccc(F)cc1)C3	-1	2	20	15
Cc1cc(C)cc(-n2ccn3cc(-c4cccc(Cl)c4)nc3c2=O)c1	-5	-12	45*	-35
Cc1ccc(NC(=O)c2ccc(N3CCOCC3)nn2)cc1F	26	13	71*	2
O=C(c1cn2cc(Cl)ccc2n1)N1CCC(Cc2ccccc2)CC1	20	17	21	30*
O=C(N[C@H]1C[C@@H]2C[C@H]1N(C(=O)c1ccc3c(c1)OCO3)C2)c1cccnc1	5	11	8	1
CCC(C)NC(=O)Cn1c(=O)n(-c2ccccc2)c(=O)c2ccc(C(=O)NCc3ccco3)cc21 (stereo not drawn)	39*	32*	16	73*
O=C(Nc1ccc(OC(F)(F)F)cc1)NC1CCCc2ccccc21 (stereo not drawn)	-1	2	-3	-3
O=C(Cn1nc(-c2ccccc2)cc(NC(=O)c2ccccc2)c1=O)Nc1ccc(F)cc1	14	24	39*	39*
Cc1ccc(Cl)cc1NC(=O)c1cnn2c3c(cnc12)CCCCC3	-14	-15	-14	-68
COc1cccc(CNC(=O)c2nc(-c3cn(-c4ccccc4Cl)nc3C)no2)c1	5	1	3	15
CCCCNC(=O)c1ccc(Nc2cc(C)nc3nc(-c4cccnc4)nn23)cc1	19	13	0	47*
Cc1cc(C(=O)NCC2CCCO2)c2cccc(C)c2n1 (stereo not drawn)	-7	-10	-32	-50
Cc1cccc(NC(=O)C2(C)Oc3cccnc3N(C)C2=O)c1 (stereo not drawn)	0	-5	-7	2
CSc1ccccc1C(=O)Nc1c(C(N)=O)oc2ccccc12	30*	17	5	0
Cc1c(C#N)c2ccccc2n1CC(=O)NCC1CCCO1 (stereo not drawn)	-8	-12	-7	-30
CCn1c(SCc2ccccc2C)nnc1-c1cnccn1	25	6	2	14
CC(=O)c1cccc(NS(=O)(=O)c2ccc3c(c2)SCCN3C(C)=O)c1	2	1	2	3
Cc1ccc(CSc2nc3nc4c(cn3n2)C(=O)CCC4)cc1	nt	5	12	nt
O=c1[nH]c2ccccc2c(=O)n1CCc1nc(-c2ccc(F)cc2)no1	-7	-5	36*	0
COc1ccccc1NC(=O)Nc1ccc(NC(=O)c2ccccc2O)cc1	9	-5	31*	59*
Cc1cc(=O)[nH]c2c1c(C1CC1)nn2-c1ccccc1	-7	-16	-8	-1
CCNc1nc(SCC(C)=O)nc2sc3c(c12)CCC(C)C3 (stereo not drawn)	20	16	58*	34*
Cn1c(CSc2ncn[nH]2)nc2ccccc21	-3	-8	-6	5
SMILES	USP28 inh	OTUD3 inh	USP17 inh	USP30 block
CCOC(=O)C1CCN(C(=O)Cn2c(=O)cc(C)c3c(-c4ccccc4)nn(-c4ccccc4)c32)CC1	-7	-3	10	34*
O=C(Nc1cccnc1)[C@H]1C[C@@H]2CN(Cc3ccc(F)cc3)C[C@H]1O2	11	6	-1	5
CSc1ccccc1C(=O)Nc1sc2c(c1C(N)=O)CCCCC2	29	7	38*	-2
Nc1nc(C2CCCN(C(=O)CCC3CCCC3)C2)cc2ccnn12 (stereo not drawn)	-4	-1	-12	-25
Cc1nn(C)cc1C(=O)N1CCC2(CC1)CC1(CO2)Nc2ccccc2-n2cccc21 (stereo not drawn)	-20	-20	38*	-36
COc1ccc(C2/C(=C(\O)c3ccccc3)C(=O)C(=O)N2c2nc3ccc(F)cc3s2)cc1 (stereo not drawn)	15	19	nt	55*
CC(=O)Nc1ccc(-c2nc(Cn3cc(C)cn3)c(C)o2)cc1	33*	3	-9	-40
O=c1c2ccccc2n(Cc2ccccc2F)c(=O)n1CCc1ccccc1	-4	4	6	2
Cc1ccc2c(c1)[C@]1(C(=O)N2)[C@@H](C(=O)c2cccc([N+](=O)[O-])c2)[C@]2(C(=O)Nc3ccccc32)[C@@H]2CCCN21	5	13	-7	12
Nc1nc(-c2cc([N+](=O)[O-])cs2)cs1	21	9	-11	7
NC(=O)c1c[nH]n2c(=O)cc(C3CC(=O)N(c4cccc5ccccc45)C3)nc12 (stereo not drawn)	-11	-16	-8	-58
O=C1NC(=N/N=C/c2ccccc2)SC1Cc1cc(C(F)(F)F)ccc1Cl (stereo not drawn)	8	29	36*	35*
Cc1cc(C)nc(NC(=O)c2csnn2)c1	-3	-2	-2	0
O=C(Cn1c(=O)nc(-c2ccccc2)c2ccccc21)NCc1ccc2c(c1)OCO2	31*	23	68*	9
Cc1ccc(S(=O)(=O)NC(=O)N2CCN(C(=O)OC(C)(C)C)CC2)cc1	-6	-5	10	6
Cc1ccc(-c2onc3ccc(C(=O)NCc4ccc(F)cc4)cc23)cc1	-19	-18	0	-73
O=C(Nc1ccc(SCc2nnc(-c3ccccc3)o2)cc1)C1CC1	61*	-11	-29	0
O=C(Nc1ccccc1)c1nc(-c2cn(Cc3ccc(F)cc3)nn2)no1	37*	5	23	55*
COc1ccc(NC(=O)COc2ccccc2-c2nnc(-c3ccccc3)o2)cc1	8	4	35*	33*
CCOC(=O)c1cnc(C(F)(F)F)nc1Sc1n[nH]c(-c2cccs2)n1	-5	9	86*	5
Cc1ccc(Cn2nnc3c(=O)[nH]c(C4CCN(C(=O)CC(C)(C)C)CC4)nc32)cc1	32*	4	10	29
COc1ccc(/C(C#N)=C/c2cn[nH]c2)cc1	4	6	-21	2
CCOC(=O)CSc1nnc(-c2cnn(-c3ccccc3)c2N)o1	15	7	58*	21
O=C(CNC(=O)c1cccc(F)c1)Nc1nc2ccccc2[nH]1	22	7	64*	39*
COc1cccc(C(=O)Nc2ccc3c(c2)N(C(C)=O)CCC3)c1	0	-9	-7	-48
SMILES	USP28 inh	OTUD3 inh	USP17 inh	USP30 block
Cc1cc(C)c(NC(=O)Cn2c(=O)n(CCC(=O)NCc3ccc4c(c3)OCO4)c(=O)c3sccc32)c(C)c1	49*	34*	75*	27
CC(=O)N1CCCC(c2nc(C)cc(-c3ccccc3C(=O)O)n2)C1 (stereo not drawn)	-4	-2	-4	1
O=C(CSc1nnc(Cn2cnc3ccccc32)o1)Nc1ccc([N+](=O)[O-])cc1	12	11	63*	25
O=C(C1CC1)N1CCN(c2nc3ccc(Br)cc3s2)CC1	-6	-13	-12	-3
COc1cc(O)c2c(c1C)C(C)(C(C)=O)OC2=O (stereo not drawn)	-3	5	-47	-17
Cc1ccc(C(=O)N2CCc3cc(-c4csc(NC(=O)Cn5nnc6ccccc65)n4)ccc32)cc1	23	29	43*	8
